Reference: PubChem BioAssay (NCATS)
Records with an inconclusive call do not appear. A call without a number means that no potency is given here. Active and inactive are the calls of the source. Calls come from the whole dose curve; as a rule, active = well fitted inhibition curve with a large enough effect; inconclusive = small, poorly fitted or top-dose-only effect; inactive = no such curve, though single readings can be large or run the other way.

test: qHTS to identify inhibitors of the type 1 interferon - major histocompatibility complex class I in skeletal muscle: primary screen against the NCATS Mechanism Interrogation Plate v5.0 (MIPE) Libary (AID 1347411); conditions: iHSKM cells + IFN-b, HiBiT-tagged MHC-I luminescence, 24 h; series mostly up to 45.8 µM; note: nearly all actives have a fitted effect of over 65% in size
Method in brief: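 Immortalized human myoblasts (C25cl48) with HiBit knocked into endogenous HLA-B*08:01 were stimulated with 4 ng/ml IFN-beta and given compounds in 11-point 1:3 titration from 46 uM. After 24 h at 37 C, lytic HiBiT luminescence was read.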
Potency is the fitted concentration of half-maximal effect.

Row | Molecule | Potency | outcome
1 | CC(=O)N[C@H]1CSSC[C@@H](C(N)=O)NC(=O)[C@H](C(C)C)NC(=O)[C@H](C)NC(=O)[C@H](Cc2cnc[nH]2)NC1=O | inactive | –
2 | O=C1S/C(=C\c2ccc(OCc3cccc(B(O)O)c3)cc2)C(=O)N1Cc1ccc(F)cc1 | inactive | –
3 | O=C(O)/C(S)=C/c1ccc(I)cc1 | inactive | –
4 | O=c1ncccn1[C@@H]1O[C@H](CO)[C@@H](O)[C@H]1O | inactive | –
5 | CC(C)OC(=O)[C@H](C)N[P@](=O)(OC[C@H]1O[C@@H](n2ccc(=O)[nH]c2=O)[C@](C)(F)[C@@H]1O)Oc1ccccc1 | inactive | –
6 | Cc1nc(C)c(CN2CCN(C(c3ccc(F)cc3)c3ccc(F)cc3)CC2)nc1C | inactive | –
7 | C=C1/C(=C/C=C2\CCCC3(C)[C@@H]([C@H](C)/C=C/C=C/C(O)(CC)CC)CC[C@@H]23)C[C@@H](O)C[C@@H]1O (stereo not given in full) | inactive | –
8 | Nc1cccc2c1CN([C@H]1CCC(=O)NC1=O)C2=O | inactive | –
9 | C[C@H]1CN(C2COC2)CCN1c1ccc(Nc2cc(-c3ccnc(N4CCn5c(cc6c5CC(C)(C)C6)C4=O)c3CO)cn(C)c2=O)nc1 | inactive | –
10 | CN(CCOc1ccc(-c2ccc3c(c2)OCO3)cc1C(C)(C)C)CC(=O)O | inactive | –
11 | C=CC(=O)N1C[C@H](Nc2ncnc3[nH]ccc23)CC[C@@H]1C | inactive | –
12 | COc1cc(-c2cn(C)c(=O)c3cnccc23)cc(OC)c1CN(C)C | inactive | –
13 | CC(C)(CO)n1cc(C(=O)c2cncc(NC(=O)Cc3ccc(Cl)cn3)c2)c2cnc(N)nc21 | inactive | –
14 | CCn1c(=O)c2c(nc(/C=C/c3ccc(OC)c(OC)c3)n2C)n(CC)c1=O | inactive | –
15 | CCC(=O)OCC(=O)C1(OC(=O)CC)C(C)CC2C3CCC4=CC(=O)C=CC4(C)C3(F)C(O)CC21C (stereo not given) | inactive | –
16 | O=C(Cc1ccccc1)Nc1nnc(CCSCCc2nnc(NC(=O)Cc3ccccc3)s2)s1 | inactive | –
17 | Cc1[nH]nc2ncc(C(=O)N3CCC[C@H]3c3ccc(Cl)cc3)cc12 | inactive | –
18 | NS(=O)(=O)Oc1ccc2c3c(c(=O)oc2c1)CCCCC3 | inactive | –
19 | Fc1ccc(-c2csc3ncnc(NCc4ccc5c(c4)OCO5)c23)cc1 | inactive | –
20 | CC(=O)N1CCC(Nc2cc(C(=O)NC[C@H](O)CN3CCc4ccccc4C3)ncn2)CC1 | inactive | –

Row | Molecule | Potency | outcome
21 | Nc1cc(COc2c(Cl)cc(C[C@H](N)C(=O)O)cc2Cl)c2oc(-c3ccccc3)nc2c1 | inactive | –
22 | C=CC(=O)N1CC(N2CCN(C(=O)CNc3cc(C4(C)CC4)c(Cl)cc3O)CC2)C1 | inactive | –
23 | COc1ccc(S(=O)(=O)NCc2ccc(C(=O)NCCc3ccc(Cl)cn3)cc2)cc1 | inactive | –
24 | CCOCOC[C@H](C[C@H](C)C(=O)NO)NC(=O)c1ccc(Oc2ccccc2)cc1 | inactive | –
25 | CN(C(=O)CNC(=O)/C=C/c1cccc(Cl)c1)C1CCS(=O)(=O)CC1 | inactive | –
26 | OCCOc1ccc(/C(=C(/CCCl)c2ccccc2)c2ccccc2)cc1 | inactive | –
27 | CNS(=O)(=O)Nc1nccc(Cc2c(C)c3ccc(Oc4ncccn4)cc3oc2=O)c1F | inactive | –
28 | CN(C)C(N)=NC(=N)N | – | inactive
29 | C=CC(=O)Nc1cc(N2CCN(CC)CC2)ccc1Nc1cc(N(C)C(=O)Nc2c(Cl)c(OC)cc(OC)c2Cl)ncn1 | inactive | –
30 | CC(C)Oc1ccc(-c2nn([C@@H](C)c3oc4ccc(F)cc4c(=O)c3-c3cccc(F)c3)c3ncnc(N)c23)cc1F | inactive | –
31 | Ac-PHSCN-NH2 | inactive | –
32 | CS(=O)(=O)c1ccc([C@@H](CC2CCCC2)C(=O)Nc2nccs2)cc1 | inactive | –
33 | CCS(=O)(=O)N1CCC(C(C)n2c(C)c(C(=O)NCc3c(OC)cc(C)[nH]c3=O)c3ccccc32)CC1 (stereo not given) | inactive | –
34 | CCOc1ccc(-n2c([C@@H](C)N(Cc3cccnc3)C(=O)Cc3ccc(F)c(C(F)(F)F)c3)nc3ncccc3c2=O)cc1 | inactive | –
35 | COc1cc(-c2cn(C)c(=O)c3cnccc23)c(OC)cc1CN(C)C | inactive | –
36 | COC(=O)C1=C(C)NC(c2ncc(F)cc2F)=N[C@@H]1c1ccc(F)cc1Cl | 16.5 µM (active) | –
37 | CCCN(CCC)C(=O)C1=Cc2ccc(-c3ccc(C(=O)N4CCCC4)cc3)cc2N=C(N)C1 | inactive | –
38 | CC(=O)[C@]1(N)Cc2c(O)c3c(c(O)c2[C@@H](O[C@H]2C[C@H](O)[C@H](O)CO2)C1)C(=O)c1ccccc1C3=O | inactive | –
39 | Cc1ccc(NC(=O)[C@H]2CCCN(C(=O)c3c(C)cccc3F)[C@H]2c2ccc(NC3CCCC3)cc2)cc1C(F)(F)F | inactive | –
40 | Nc1ncc(C(=O)NC2CN(C(=O)C3CC3)C2)c2ccc(-c3cccc(F)c3)nc12 | inactive | –
